The supplement of paper PMC10127200
Several values for one entry are separate records, joined by “and”; a condition that tells them apart may be missing. Identical values can stand only once. Counter-ions that a name gives are not always drawn.

Tests used:
Experiment in all cases: Euclidean distance of Cell Painting phenotypic profile (signed KS, 77 features) to DMSO centroid (dimensionless distance); 5 or 10 uM (library dependent); higher = stronger phenotypic change vs DMSO (phenoactivity)
Details in all cases: 48 h
[1] = system: 786-O
Outline: (§1)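 Library compounds were applied at 10 or 5 uM, depending on the library, with 0.1% DMSO final, for 48 h to five cancer lines and a healthy fibroblast line. After staining, cells were imaged confocally at 20X across 9 fields per well, and Harmony extracted 77 features, each scored as a signed Kolmogorov-Smirnov statistic against vehicle wells on the same plate. Phenoactivity is the Euclidean distance between each profile and the median vehicle profile, with profiles first plate-position corrected, correlation-weighted and averaged over replicates at the top dose.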

[2] = system: A549
Outline: as §1

[3] = system: DU145
Outline: as §1

[4] = system: FB
Outline: as §1

[5] = system: HEPG2
Outline: as §1

[6] = system: OVCAR4
Outline: as §1

Row | Compound | Euclidean distance [1] | Euclidean distance [2] | Euclidean distance [3] | Euclidean distance [4] | Euclidean distance [5] | Euclidean distance [6]
1 | Cc1cc(-c2ccc(/N=N/c3ccc4c(S(=O)(=O)O)cc(S(=O)(=O)O)c(N)c4c3O)c(C)c2)ccc1/N=N/c1ccc2c(S(=O)(=O)O)cc(S(=O)(=O)O)c(N)c2c1O [Evans Blue] | 0.929 | 0.808 | 0.955 | 1.65 | 0.481 | 1.37
2 | CC[C@@H](CO)NCCN[C@@H](CC)CO [Ethambutol 2HCl] | 1.58 | 0.663 | 1.06 | 0.73 | 0.465 | 1.38
3 | CN(C)c1nc(N(C)C)nc(N(C)C)n1 [Altretamine] | 1.11 | 0.902 | 0.807 | 1.32 | 0.597 | 0.929
4 | COc1ccc2cc1Oc1ccc(cc1)C[C@H]1c3c(cc4c(c3Oc3cc5c(cc3OC)CCN(C)[C@@H]5C2)OCO4)CCN1C [Cepharanthine] | 4.22 | 4.24 | 3.62 | 4.8 | 3.63 | 3.87
5 | O=C(O)c1ccccc1C(=O)Nc1ccc(S(=O)(=O)Nc2nccs2)cc1 [Phthalylsulfathiazole] | 1.08 | 1.02 | 0.914 | 1.11 | 0.685 | 0.869
6 | Cc1cn(-c2cc(NC(=O)c3ccc(C)c(Nc4nccc(-c5cnccn5)n4)c3)cc(C(F)(F)F)c2)cn1 [Radotinib] | 1.61 | 1.33 | 1.78 | 1.12 | 0.843 | 1.17
7 | C[C@@H]1CCN(C(=O)CC#N)C[C@@H]1N(C)c1ncnc2[nH]ccc12 | 0.925 and 0.548 | 0.553 and 0.511 | 1.04 and 0.639 | 0.618 and 0.551 | 0.886 and 0.785 | 0.908 and 0.677
8 | CC1(C)S[C@@H]2[C@H](NC(=O)[C@H](N)c3ccc(O)cc3)C(=O)N2[C@H]1C(=O)O [Amoxicillin trihydrate] | 0.875 | 1 | 0.666 | 0.987 | 0.529 | 1.31
9 | CC(C)(O)c1ccccc1CC[C@@H](SCC1(CC(=O)O)CC1)c1cccc(/C=C/c2ccc3ccc(Cl)cc3n2)c1 [Montelukast Sodium] | 0.941 | 0.527 | 0.759 | 0.512 | 0.526 | 0.733
10 | c1ccc(CC2=NCCN2)cc1 [Tolazoline HCl] | 0.97 | 1.05 | 0.877 | 0.718 | 0.734 | 1.42
11 | CC1(C)CC(=O)c2c(C(F)(F)F)nn(-c3ccc(C(N)=O)c(N[C@H]4CC[C@H](OC(=O)CN)CC4)c3)c2C1 | 3.85 | 3.38 | 3.89 | 3.31 | 3.05 | 2.62
12 | Nc1ccccc1NC(=O)c1ccc(CNc2nccc(-c3cccnc3)n2)cc1 [Mocetinostat (MGCD0103)] | 3.18 | 3.33 | 2.95 | 3.48 | 3.36 | 3.38
13 | CCC(=O)NS(=O)(=O)c1ccc(-c2c(-c3ccccc3)noc2C)cc1 [Parecoxib] | 0.575 | 0.57 | 0.471 | 1.11 | 0.593 | 0.719
14 | COc1cc2nc(N3CCN(C(=O)C4CCCO4)CC3)nc(N)c2cc1OC (stereo unspecified) [Terazosin HCl] | 1.12 | 0.699 | 0.618 | 1.15 | 1.33 | 1.01
15 | CCOCC(O)COc1ccc(NC(=O)CC[S+](C)C)cc1 (stereo unspecified) [Suplatast Tosylate] | 1.48 | 1.01 | 1.47 | 1.14 | 0.648 | 1.13
16 | COc1ccc(C(=O)NCc2ccc(OCCN(C)C)cc2)cc1OC [Itopride hydrochloride] | 1.63 | 0.807 | 0.903 | 0.871 | 1.09 | 0.695
17 | O=C1c2cccc(O)c2C(=O)c2c(O)cc(CO)cc21 [Aloe-emodin] | 1.1 | 1.14 | 1.2 | 1.05 | 1.08 | 1.41
18 | COc1cccc(N2CCN(C3=Nc4c(F)cccc4C(CC(=O)O)N3c3cc(C(F)(F)F)ccc3OC)CC2)c1 (stereo unspecified) [Letermovir(AIC246)] | 1.22 | 1.44 | 0.984 | 0.978 | 0.523 | 1.01
19 | c1cc(CN2CCCNCCNCCCNCC2)ccc1CN1CCCNCCNCCCNCC1 [Plerixafor 8HCl (AMD3100 8HCl)] | 1.37 | 1.38 | 0.691 | 1.5 | 0.69 | 1.7
20 | COc1ccc(NS(=O)(=O)c2ccc(N)cc2)nn1 [Sulfamethoxypyridazine] | 0.978 | 0.771 | 1.02 | 1.64 | 0.55 | 1.05
21 | O=C(O)/C=C/c1ccc(O)c(O)c1 [Caffeic Acid] | 0.946 | 0.603 | 1.61 | 0.961 | 0.639 | 1.23
22 | O=C(O)c1cccnc1Nc1cccc(C(F)(F)F)c1 [Niflumic acid] | 0.923 | 1.01 | 1.02 | 1.24 | 1.19 | 1.26
23 | COc1ccc(Cl)cc1NC(=O)Nc1cc(C)nc2ccccc12 | 1.14 | 1.85 | 1.06 | 1.02 | 0.631 | 1.47

Row | Compound | Euclidean distance [1] | Euclidean distance [2] | Euclidean distance [3] | Euclidean distance [4] | Euclidean distance [5] | Euclidean distance [6]
24 | CC(=O)NS(=O)(=O)c1ccc(N)cc1 [Sulfacetamide Sodium] | 1.12 | 0.648 | 1.22 | 0.694 | 0.673 | 1.05
25 | CCn1c(=O)c2c(nc(/C=C/c3ccc(OC)c(OC)c3)n2C)n(CC)c1=O [Istradefylline] | 1.47 | 1.5 | 0.734 | 1.18 | 0.77 | 1.44
26 | Oc1cc(O)c(Cl)cn1 [Gimeracil] | 0.868 | 1.07 | 1.6 | 1.25 | 2.06 | 1.53
27 | CNc1ncc(-c2ccc3c(=O)c(C(=O)O)cn(C4CC4)c3c2C)cc1C [Ozenoxacin] | 1.31 | 0.846 | 0.593 | 1.13 | 1.01 | 0.85
28 | C[C@@H](O)[C@@H]1NC(=O)[C@H](CCCCN)NC(=O)[C@@H](Cc2c[nH]c3ccccc23)NC(=O)[C@H](Cc2ccccc2)NC(=O)[C@@H](NC(=O)[C@H](N)Cc2ccccc2)CSSC[C@@H](C(=O)N[C@H](CO)[C@@H](C)O)NC1=O [Octreotide Acetate] | 1.6 | 1.39 | 1.08 | 0.734 | 0.782 | 1.45
29 | CN1CCCC(n2nc(Cc3ccc(Cl)cc3)c3ccccc3c2=O)CC1 (stereo unspecified) [Azelastine HCl] | 1.09 | 0.991 | 0.881 | 2.15 | 1.14 | 0.789
30 | CO[C@H]1/C=C/O[C@@]2(C)Oc3c(C)c(O)c4c(O)c(c5c(nc6cc(C)ccn65)c4c3C2=O)NC(=O)/C(C)=C\C=C\[C@H](C)[C@H](O)[C@@H](C)[C@@H](O)[C@@H](C)[C@H](OC(C)=O)[C@@H]1C [Rifaximin] | 1.35 | 0.671 | 0.886 | 1 | 1.9 | 1.06
31 | CC1(C)NC(=O)N(c2ccc([N+](=O)[O-])c(C(F)(F)F)c2)C1=O [Nilutamide] | 0.81 | 0.753 | 1.03 | 0.9 | 0.474 | 0.959
32 | CCS(=O)(=O)N1CC(CC#N)(n2cc(-c3ncnc4[nH]ccc34)cn2)C1 [Baricitinib phosphate] | 1.75 | 0.985 | 1.99 | 1.55 | 0.776 | 0.981
33 | CCCCCCCCCC(=O)CC(O)S(=O)(=O)O (stereo unspecified) [Sodium Houttuyfonate] | 1.45 | 0.727 | 1.5 | 0.985 | 1.06 | 1.66
34 | CN(C)CCOc1ccc(-c2nc(-c3ccncc3)c(-c3ccc4c(c3)CC/C4=N\O)[nH]2)cc1 | 1.49 | 1.63 | 2.08 | 2.65 | 4.66 | 2.22
35 | CC1=C(C(=O)O)N2C(=O)[C@@H](NC(=O)[C@H](N)C3=CCC=CC3)[C@H]2SC1 [Cephradine monohydrate] | 1.65 | 0.779 | 2.12 | 0.776 | 0.698 | 0.618
36 | CC(=O)Nc1ccc(NC(=S)NC(=O)c2ccc(C(C)(C)C)cc2)cc1 [Tenovin-1] | 2.16 | 1.83 | 0.772 | 0.753 | 1.08 | 1.03
37 | O=C(Nc1ccccc1)c1ccccc1O [Salicylanilide] | 0.807 | 0.631 | 0.393 | 0.532 | 0.798 | 0.892
38 | NCCCC[C@H](NC(=O)[C@@H]1CCCN1C(=O)[C@@H]1CSSC[C@H](NC(=O)CNC(=O)CNC(=O)CN)C(=O)N[C@@H](Cc2ccc(O)cc2)C(=O)N[C@@H](Cc2ccccc2)C(=O)N[C@@H](CCC(N)=O)C(=O)N[C@@H](CC(N)=O)C(=O)N1)C(=O)NCC(N)=O [Terlipressin Acetate] | 1.69 | 0.833 | 1.36 | 0.976 | 0.531 | 1.15
39 | NC[C@H](O)c1ccc(O)c(O)c1 [Noradrenaline bitartrate monohydrate] | 1.19 | 0.515 | 0.963 | 1.17 | 0.697 | 0.846
40 | CC(C(=O)O)c1ccc(C(=O)c2ccccc2)s1 (stereo unspecified) [Tiaprofenic acid] | 1.13 | 0.629 | 0.684 | 0.967 | 0.859 | 0.857
41 | COC(=O)Nc1ccc(-c2nc(N3CCOCC3)c3cnn(C4CCN(C(=O)OC)CC4)c3n2)cc1 | 1.52 | 2.8 | 1.17 | 2.27 | 1.92 | 4
42 | COc1ccc(C(=O)Nc2sc3c(c2C(N)=O)CCCC3)cc1OC | 1.04 | 2.61 | 1.02 | 0.845 | 0.747 | 2.82
43 | CC[C@H]1OC(=O)[C@H](C)[C@@H](O[C@H]2C[C@@](C)(OC)[C@@H](O)[C@H](C)O2)[C@H](C)[C@@H](O[C@@H]2O[C@H](C)C[C@H](N(C)C)[C@H]2O)[C@](C)(O)C[C@@H](C)C(=O)[C@H](C)[C@@H](O)[C@]1(C)O [Erythromycin thiocyanate] | 1.01 | 1.44 | 0.991 | 1.53 | 0.812 | 1.95
44 | COc1cccc2cc(-c3nc([C@H]4CC[C@H](C(=O)O)CC4)n4ncnc(N)c34)[nH]c12 | 2.33 | 2.18 | 1.44 | 3.76 | 2.92 | 3.56
45 | COc1ccc(CN2CCN(C(c3ccc(F)cc3)c3ccc(F)cc3)CC2)c(OC)c1OC [Lomerizine HCl] | 0.896 | 1.09 | 0.808 | 1.17 | 1.31 | 0.83
46 | O=C(c1cncc(Br)c1)N1CCC(N2CCCC2)CC1 | 0.781 | 0.805 | 0.843 | 1.31 | 1.28 | 0.898
